# PubChem BioAssay
# Activity calls are given as the source filed them. Unless noted, how the calls were made is not given here.
# What was measured:
# [1] = tested on: Wnt5a (protein binding on small-molecule microarray); test: Wnt5a binders on small-molecule microarray, primary screen, biophysical, 635/667 nm fluorescence (AID 1142); conditions: 635 nm fluorescence, higher = more signal;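 further: fluorescence read at 667 nm with signal to noise per printed feature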
# [2] = cell viability in Huh7 cells, primary screen, cytotoxicity control for HCV replication inhibitor project, CellTiter-Glo luminescence, basal, 48 h (AID 1143); conditions: Huh7 HCV replicon, CellTiter-Glo luminescence, 48 h, higher = more signal, called active from +8 up or from −8 down unless noted;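 further: Huh7 hepatoma cells carrying a hepatitis C replication reporter with no stimulus; test concentration not given here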
# [3] = P. aeruginosa biofilm formation inhibitors, primary screen, PAO1 strain, BacTiter-Glo luminescence, LB-PBS (AID 1144); conditions: 12 h, higher = more signal
# [4] = CREB reporter modulators without forskolin, primary screen, cell-based, PC12, CRE-LacZ reporter, unstimulated (AID 1145); conditions: no forskolin, luminescence, 4.5 h; higher = more signal, called active from +8 up or from −8 down unless noted
# [5] = CREB reporter modulators under forskolin, primary screen, cell-based, PC12, CRE-LacZ reporter, forskolin-stimulated (AID 1146); conditions: luminescence, 4.5 h; higher = more signal, called active from +8 up or from −8 down unless noted;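 further: PC12 cells with 6xCRE LacZ reporter stimulated by forskolin 10 µM; beta-galactosidase reporter signal reflecting CREB driven transcription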
# [6] = molecular target: Streptavidin (Streptomyces avidinii) (UniProt P22629); test: streptavidin binders on small-molecule microarray, primary screen, artefact control for SMM compound annotation, biophysical, 635/667 nm fluorescence (AID 1147); conditions: streptavidin binding, higher = more signal;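 further: signal reflects streptavidin binding to arrayed compounds as a control protein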
# Streptavidin (Streptomyces avidinii), sequence (P22629 whole entry, looked up): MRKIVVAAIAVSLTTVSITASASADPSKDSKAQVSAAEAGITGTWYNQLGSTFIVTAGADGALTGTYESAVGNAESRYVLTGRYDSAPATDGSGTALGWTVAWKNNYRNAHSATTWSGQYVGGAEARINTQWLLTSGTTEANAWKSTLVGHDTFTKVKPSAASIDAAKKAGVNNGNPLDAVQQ
# [7] = small-molecule binders of probe aInhba, primary screen, biochemical, small-molecule microarray, 635/667 nm fluorescence (AID 1148); conditions: higher = more signal; small-molecule microarray, probe aInhba, fluorescence unless noted;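 further: score merges 667nm spot fluorescence with signal-to-noise for antibody binding to printed compounds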
# Torsin-1A (Homo sapiens) [8] = molecular target: Torsin-1A (Homo sapiens) (UniProt O14656); test: torsin A binders from cell lysate, primary screen, small-molecule microarray, wild-type, 635/667 nm (AID 1149); conditions: COS7 hTOR1A-WT lysate, 635 nm fluorescence, higher = more signal
# Torsin-1A (Homo sapiens), sequence (O14656 whole entry, looked up): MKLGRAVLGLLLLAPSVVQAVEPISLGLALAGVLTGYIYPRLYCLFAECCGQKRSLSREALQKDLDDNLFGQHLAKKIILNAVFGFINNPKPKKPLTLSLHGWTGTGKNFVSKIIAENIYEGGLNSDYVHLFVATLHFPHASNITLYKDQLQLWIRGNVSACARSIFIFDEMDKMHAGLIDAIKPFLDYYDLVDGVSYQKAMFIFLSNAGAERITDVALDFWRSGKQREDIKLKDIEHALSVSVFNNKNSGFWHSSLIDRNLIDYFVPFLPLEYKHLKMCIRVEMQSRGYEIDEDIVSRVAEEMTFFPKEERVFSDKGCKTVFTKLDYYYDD
# Torsin-1A (Homo sapiens) [9] = molecular target: Torsin-1A (Homo sapiens) (UniProt O14656); test: small-molecule binders of mutant TOR1A in lysate, primary screen, cell lysate, small-molecule microarray, COS7 lysate, 635/667 nm fluorescence (AID 1150); conditions: COS7 hTOR1A mutant lysate, 635 nm fluorescence, higher = more signal;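 further: score pools 667 nm emission and signal to noise measuring lysate protein binding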
# [10] = tested on: Sonic hedgehog protein (Shh); test: small-molecule binders of Shh protein, primary screen, biochemical, small-molecule microarray, 635/667 nm fluorescence (AID 1151); conditions: small-molecule microarray binding, 635 nm fluorescence; higher = more signal;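 further: Shh protein binding to compounds spotted on small-molecule microarray slides; score combines spot fluorescence intensity with signal-to-noise across triplicate slides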
# [11] = E. coli DRC41 culture turbidity changes, primary screen, E. coli filamentation inducer project, strain DRC41, OD650, 48 h (AID 1152);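 further: E. coli MC1000 strain DRC41 lacking acrAB efflux pump and sulA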; conditions: E. coli DRC41 (acrAB sulA); higher = more signal, called active from +8 up or from −8 down unless noted
# [12] = small-molecule binders of probe aLefty1, primary screen, biochemical, small-molecule microarray, 635/667 nm fluorescence (AID 1153); conditions: higher = more signal; small-molecule microarray, probe aLefty1, fluorescence unless noted;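 further: score merges spot fluorescence with signal-to-noise ratio from the scanned slide images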
# [13] = PSAC antagonists in infected red cells, primary screen, cell-based, P. falciparum Indochina, OD700, 1 h (AID 1154); conditions: P. falciparum Indochina infected RBC osmotic lysis; higher = more signal, called active from +8 up or from −8 down unless noted
# [14] = PSAC antagonists in infected red cells, primary screen, cell-based, P. falciparum Indochina, OD700, 2 h (AID 1155);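 further: lysis reports solute entry through the parasite surface anion channel PSAC; channel blockers reduce lysis of infected cells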; conditions: P. falciparum Indochina infected erythrocytes, osmotic lysis OD700; higher = more signal, called active from +8 up or from −8 down unless noted
# [15] = osmotic lysis modulators in infected erythrocytes, primary screen, PSAC antagonist project, cell-based, P. falciparum Indochina, OD700, 3 h (AID 1156); conditions: higher = more signal, called active from +8 up or from −8 down unless noted
# [16] = PSAC antagonists in infected red cells, primary screen, cell-based, P. falciparum Indochina, OD700, 18 h (AID 1157); conditions: P. falciparum Indochina infected erythrocytes, osmotic lysis OD700, 18 h; higher = more signal, called active from +8 up or from −8 down unless noted
# [17] = modulators of S6 phosphorylation in cells, primary screen, cell-based, A549, cytoblot, luminescence, serum-stimulated (AID 1158); conditions: A549 phospho-S6 cytoblot, 5 h, higher = more signal;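 further: serum-stimulated A549 lung adenocarcinoma cells; signal is phosphorylated S6 detected by cytoblot immunostaining with HRP secondary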
# [18] = molecular target: NADPH oxidase 2 (Homo sapiens) (UniProt P04839); test: NOX2-dependent H2O2 signal modulators, primary screen, NOX inhibitor project, cell-based, HEK293-NOX2, PMA-stimulated, Amplex Red fluorescence (AID 1159); conditions: 45 min; higher = more signal, called active from +8 up or from −8 down unless noted; further: test concentration not given here
# NADPH oxidase 2 (Homo sapiens), sequence (P04839 whole entry, looked up): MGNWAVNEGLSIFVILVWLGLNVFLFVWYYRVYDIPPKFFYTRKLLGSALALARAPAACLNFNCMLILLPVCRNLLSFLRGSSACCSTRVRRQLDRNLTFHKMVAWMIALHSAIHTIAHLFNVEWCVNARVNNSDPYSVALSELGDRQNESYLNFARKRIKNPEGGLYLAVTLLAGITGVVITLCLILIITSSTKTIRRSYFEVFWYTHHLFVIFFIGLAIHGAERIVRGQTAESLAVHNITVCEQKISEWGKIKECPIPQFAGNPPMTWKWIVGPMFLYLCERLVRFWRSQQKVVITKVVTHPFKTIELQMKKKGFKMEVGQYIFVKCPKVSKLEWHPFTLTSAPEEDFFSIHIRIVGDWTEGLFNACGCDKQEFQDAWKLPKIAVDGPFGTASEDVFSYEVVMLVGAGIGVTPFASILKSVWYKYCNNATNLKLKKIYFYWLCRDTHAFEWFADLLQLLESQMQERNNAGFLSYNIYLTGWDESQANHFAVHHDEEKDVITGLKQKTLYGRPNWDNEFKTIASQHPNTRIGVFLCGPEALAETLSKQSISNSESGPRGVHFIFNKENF
# [19] = molecular target: NADPH oxidase 4 (Homo sapiens) (UniProt Q9NPH5); test: NOX4-dependent H2O2 signal modulators, primary screen, NOX inhibitor project, cell-based, HEK293-NOX4, tetracycline-induced, Amplex Red fluorescence (AID 1160); conditions: 45 min; higher = more signal, called active from +8 up or from −8 down unless noted
# NADPH oxidase 4 (Homo sapiens), sequence (Q9NPH5 whole entry, looked up): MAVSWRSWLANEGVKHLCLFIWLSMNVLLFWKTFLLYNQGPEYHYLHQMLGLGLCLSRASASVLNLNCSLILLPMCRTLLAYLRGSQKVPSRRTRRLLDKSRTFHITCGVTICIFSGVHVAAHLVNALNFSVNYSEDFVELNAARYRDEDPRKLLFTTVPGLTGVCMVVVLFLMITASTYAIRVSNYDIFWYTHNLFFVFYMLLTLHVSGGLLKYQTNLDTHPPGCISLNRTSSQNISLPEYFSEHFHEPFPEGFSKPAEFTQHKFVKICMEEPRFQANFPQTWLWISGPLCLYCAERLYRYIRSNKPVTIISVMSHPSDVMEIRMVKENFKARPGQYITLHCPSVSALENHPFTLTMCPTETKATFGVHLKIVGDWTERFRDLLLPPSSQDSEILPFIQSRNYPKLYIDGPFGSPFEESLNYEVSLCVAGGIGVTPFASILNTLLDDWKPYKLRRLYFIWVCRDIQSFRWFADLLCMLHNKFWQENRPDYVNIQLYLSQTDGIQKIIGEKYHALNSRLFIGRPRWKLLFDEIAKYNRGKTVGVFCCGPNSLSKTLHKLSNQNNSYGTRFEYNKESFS
# [20] = molecular target: NADPH oxidase 5 (Homo sapiens) (UniProt Q96PH1); test: NOX5-dependent H2O2 signal modulators, primary screen, NOX inhibitor project, cell-based, HEK293-NOX5, Amplex Red fluorescence (AID 1161); conditions: HEK293-NOX5, ionomycin, 45 min, higher = more signal
# NADPH oxidase 5 (Homo sapiens), sequence (Q96PH1 whole entry, looked up): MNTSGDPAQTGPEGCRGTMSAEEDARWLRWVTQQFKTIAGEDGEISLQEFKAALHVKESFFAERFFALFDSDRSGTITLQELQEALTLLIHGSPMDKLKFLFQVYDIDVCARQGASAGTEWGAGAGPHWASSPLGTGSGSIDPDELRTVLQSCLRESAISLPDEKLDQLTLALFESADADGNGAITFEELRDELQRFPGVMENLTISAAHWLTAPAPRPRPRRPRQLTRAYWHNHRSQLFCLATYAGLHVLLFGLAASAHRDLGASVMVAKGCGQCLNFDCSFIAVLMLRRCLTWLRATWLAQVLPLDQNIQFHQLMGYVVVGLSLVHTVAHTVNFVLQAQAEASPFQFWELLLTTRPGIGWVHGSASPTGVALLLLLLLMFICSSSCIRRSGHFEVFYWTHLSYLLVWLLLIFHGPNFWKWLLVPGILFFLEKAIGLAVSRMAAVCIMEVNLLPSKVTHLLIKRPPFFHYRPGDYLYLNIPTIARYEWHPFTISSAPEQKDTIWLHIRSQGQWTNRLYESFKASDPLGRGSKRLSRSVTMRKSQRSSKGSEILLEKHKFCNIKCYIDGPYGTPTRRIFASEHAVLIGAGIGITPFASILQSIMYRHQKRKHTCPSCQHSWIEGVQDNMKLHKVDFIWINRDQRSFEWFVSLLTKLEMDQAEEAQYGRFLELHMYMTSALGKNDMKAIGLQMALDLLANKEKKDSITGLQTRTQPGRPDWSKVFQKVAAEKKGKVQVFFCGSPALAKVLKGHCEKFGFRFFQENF
smiles,measurement,setting,value
C[C@H]1O[C@H]2C3=C(C(=O)[C@@H]4O[C@@H]4[C@@H]3O)[C@@H]1[C@@H]1[C@@H](C)OC=C3[C@@H](O)[C@H]4O[C@H]4C(=O)[C@]312,composite z-score,[1],-0.176
same,z-score,[2],-3.24 (inactive)
same,z-score,[3],-1.61 (inactive)
same,z-score,[4],1.65 (inactive)
same,z-score,[5],1.76 (inactive)
same,composite z-score,[6],-0.418
same,composite z-score,[7],-0.208
same,composite z-score,Torsin-1A (Homo sapiens) [8],0.251
same,composite z-score,Torsin-1A (Homo sapiens) [9],-0.306
same,composite z-score,[10],0.534
same,z-score,[11],-0.209 (inactive)
same,composite z-score,[12],-0.321
same,z-score,[13],-0.49 (inactive)
same,z-score,[14],-0.569 (inactive)
same,z-score,[15],0.276 (inactive)
same,z-score,[16],-0.987 (inactive)
same,z-score,[17],1.5
same,z-score,[18],-0.203 (inactive)
same,z-score,[19],-0.0614 (inactive)
same,z-score,[20],0.441
COc1cc2c(cc1O)C(C)N(C)CC2 (stereo not given),composite z-score,[1],-0.0967
same,z-score,[2],0.639 (inactive)
same,z-score,[3],0.67 (inactive)
same,z-score,[4],0.0655 (inactive)
same,z-score,[5],-0.497 (inactive)
same,composite z-score,[6],0.0031
same,composite z-score,[7],-0.0468
same,composite z-score,Torsin-1A (Homo sapiens) [8],-0.638
same,composite z-score,Torsin-1A (Homo sapiens) [9],-0.744
same,composite z-score,[10],-0.12
same,z-score,[11],1.01 (inactive)
same,composite z-score,[12],0.026
same,z-score,[13],0.726 (inactive)
same,z-score,[14],0.0698 (inactive)
same,z-score,[15],-0.306 (inactive)
same,z-score,[16],0.107 (inactive)
same,z-score,[17],-0.0939
same,z-score,[18],-2.93 (inactive)
same,z-score,[19],-1.92 (inactive)
same,z-score,[20],-2.86
OCc1ccc(C2=CC(C3CC3)N(Cc3sc4ccccc4c3Cl)CC2)cc1 (stereo not given),composite z-score,[1],0.074
same,z-score,[2],-3.22 (inactive)
same,z-score,[3],-0.259 (inactive)
same,z-score,[4],7.14 (inactive)
same,z-score,[5],-2.05 (inactive)
same,composite z-score,[6],0.337
same,composite z-score,[7],0.0028
same,composite z-score,Torsin-1A (Homo sapiens) [8],0.771
same,composite z-score,Torsin-1A (Homo sapiens) [9],0.679
same,composite z-score,[10],1.65
same,z-score,[11],-2 (inactive)
same,composite z-score,[12],0.0253
same,z-score,[13],13.6 (active)
same,z-score,[14],2.7 (inactive)
same,z-score,[15],0.258 (inactive)
same,z-score,[16],1.51 (inactive)
same,z-score,[17],-0.627
same,z-score,[18],0.703 (inactive)
same,z-score,[19],-1.07 (inactive)
same,z-score,[20],-1.55
COC(=O)[C@@]1(Cc2ccc(F)cc2)[C@H]2c3cc(C(=O)N(C)C)[nH]c3C[C@H]2CN1C(=O)c1ccccc1,composite z-score,[1],0.163
same,z-score,[2],-0.108 [setting not given] (inactive)
same,z-score,[3],0.208 (inactive)
same,z-score,[4],-0.754 [setting not given] (inactive)
same,z-score,[5],-0.0669 [setting not given] (inactive)
same,composite z-score,[6],0.134
same,composite z-score,[7],0.143 [setting not given]
same,composite z-score,Torsin-1A (Homo sapiens) [8],0.181
same,composite z-score,Torsin-1A (Homo sapiens) [9],0.252
same,composite z-score,[10],-0.879
same,z-score,[11],-0.652 [setting not given] (inactive)
same,composite z-score,[12],0.0738 [setting not given]
same,z-score,[13],1.37 [setting not given] (inactive)
same,z-score,[14],0.0978 [setting not given] (inactive)
same,z-score,[15],0.219 [setting not given] (inactive)
same,z-score,[16],0.641 [setting not given] (inactive)
same,z-score,[17],-0.393
same,z-score,[18],0.33 [setting not given] (inactive)
same,z-score,[19],0.502 [setting not given] (inactive)
same,z-score,[20],-0.936
CCOC(=O)[C@H]1CC=C2C(=O)Oc3ccc(Br)cc3[C@@H]21,composite z-score,[1],-0.707
same,z-score,[2],-0.87 (inactive)
same,z-score,[3],-0.301 (inactive)
same,z-score,[4],0.0331 (inactive)
same,z-score,[5],34.1 (active)
same,composite z-score,[6],0.307
same,composite z-score,[7],-0.128
same,composite z-score,Torsin-1A (Homo sapiens) [8],0.0083
same,composite z-score,Torsin-1A (Homo sapiens) [9],0.127
same,composite z-score,[10],-0.968
same,z-score,[11],-0.704 (inactive)
same,composite z-score,[12],0.035
same,z-score,[13],1.79 (inactive)
same,z-score,[14],1.03 (inactive)
same,z-score,[15],-0.0107 (inactive)
same,z-score,[16],0.756 (inactive)
same,z-score,[17],-0.747
same,z-score,[18],-0.0356 (inactive)
same,z-score,[19],-1.75 (inactive)
same,z-score,[20],-0.445
COc1cc2c(cc1O)C=[N+](C)CC2,composite z-score,[1],0.182
same,z-score,[2],-1.29 (inactive)
same,z-score,[3],-0.527 (inactive)
same,z-score,[4],-0.438 (inactive)
same,z-score,[5],-0.811 (inactive)
same,composite z-score,[6],-0.306
same,composite z-score,[7],-0.152
same,composite z-score,Torsin-1A (Homo sapiens) [8],-1.31
same,composite z-score,Torsin-1A (Homo sapiens) [9],-1.25
same,composite z-score,[10],1.65
same,z-score,[11],1.13 (inactive)
same,composite z-score,[12],-0.147
same,z-score,[13],2.39 (inactive)
same,z-score,[14],-0.687 (inactive)
same,z-score,[15],0.0284 (inactive)
same,z-score,[16],-0.752 (inactive)
same,z-score,[17],2.42
same,z-score,[18],-3.74 (inactive)
same,z-score,[19],-2.03 (inactive)
same,z-score,[20],-2.13
CN1CCC(c2ccc(CO)cc2)=CC1C1CC1 (stereo not given),composite z-score,[1],-0.103
same,z-score,[2],-0.209 (inactive)
same,z-score,[3],0.656 (inactive)
same,z-score,[4],3.78 (inactive)
same,z-score,[5],0.54 (inactive)
same,composite z-score,[6],-0.333
same,composite z-score,[7],-0.101
same,composite z-score,Torsin-1A (Homo sapiens) [8],0.309
same,composite z-score,Torsin-1A (Homo sapiens) [9],0.431
same,composite z-score,[10],1.85
same,z-score,[11],-0.492 (inactive)
same,composite z-score,[12],0.103
same,z-score,[13],0.899 (inactive)
same,z-score,[14],0.0137 (inactive)
same,z-score,[15],-0.38 (inactive)
same,z-score,[16],0.0864 (inactive)
same,z-score,[17],-1.04
same,z-score,[18],-0.477 (inactive)
same,z-score,[19],-0.169 (inactive)
same,z-score,[20],-0.0858
CCCc1cc2c(n1CCO)C(C)C1CN(C(=O)c3ccccc3)C(C)(C(=O)OC)C21 (stereo not given),composite z-score,[1],0.559
same,z-score,[2],-0.938 (inactive)
same,z-score,[3],0.251 (inactive)
same,z-score,[4],1.74 (inactive)
same,z-score,[5],0.444 (inactive)
same,composite z-score,[6],1.04
same,composite z-score,[7],0.414
same,composite z-score,Torsin-1A (Homo sapiens) [8],0.726
same,composite z-score,Torsin-1A (Homo sapiens) [9],1.02
same,composite z-score,[10],-0.898
same,z-score,[11],-1.14 (inactive)
same,composite z-score,[12],0.549
same,z-score,[13],2.33 (inactive)
same,z-score,[14],0.196 (inactive)
same,z-score,[15],0.101 (inactive)
same,z-score,[16],0.618 (inactive)
same,z-score,[17],-0.199
same,z-score,[18],0.0961 (inactive)
same,z-score,[19],-2.55 (inactive)
same,z-score,[20],-2.35
